These results are taken from PubChem BioAssay AID2014 (Sanford-Burnham Center for Chemical Genomics, 2009).

The campaign covered roughly 290,000 compounds. About 3,000 (1%) were called active. The sample holds actives, similar compounds and a random draw of the others, so the mix is not that of the screen. How the calls were made is not given here.

In the assay the target is Polyadenylate-binding protein 1 (Homo sapiens) (UniProt P11940). The experiment in a line: PABP poly(A) RNA binding inhibitors, primary screen, biochemical, fluorescence polarization, uHTS (AID 2014).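 Further: calls also rest on retests at 20 µM and on dose response follow-up.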 The following applies: stronger effect = higher value. In general terms: Fluorescence polarisation rises when a labelled molecule tumbles more slowly, as on binding a larger partner.
Chain of Polyadenylate-binding protein 1 (Homo sapiens) (P11940 whole entry, looked up): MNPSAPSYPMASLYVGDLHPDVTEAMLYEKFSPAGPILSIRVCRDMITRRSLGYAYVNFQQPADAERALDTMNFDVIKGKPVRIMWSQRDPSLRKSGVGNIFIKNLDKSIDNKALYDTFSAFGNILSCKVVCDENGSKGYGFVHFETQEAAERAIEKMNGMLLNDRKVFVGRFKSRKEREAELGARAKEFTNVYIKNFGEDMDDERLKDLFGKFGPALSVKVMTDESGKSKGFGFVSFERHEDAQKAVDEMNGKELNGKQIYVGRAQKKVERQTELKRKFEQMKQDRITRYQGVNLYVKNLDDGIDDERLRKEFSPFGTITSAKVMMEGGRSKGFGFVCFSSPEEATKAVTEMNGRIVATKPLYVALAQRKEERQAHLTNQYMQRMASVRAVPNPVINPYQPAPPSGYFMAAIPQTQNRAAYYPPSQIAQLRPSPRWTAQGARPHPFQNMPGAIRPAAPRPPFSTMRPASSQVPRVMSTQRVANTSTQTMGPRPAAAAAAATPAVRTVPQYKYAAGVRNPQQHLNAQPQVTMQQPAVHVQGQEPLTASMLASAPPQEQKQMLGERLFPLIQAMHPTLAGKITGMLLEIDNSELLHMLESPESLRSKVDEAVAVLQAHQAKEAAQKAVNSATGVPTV

A word on the inhibition: it is the change of the read-out against control, counted positive when it falls.

Consider `CCOC(=O)N1CC=C2C(C#N)=C(N)C(C#N)(C#N)[C@H](c3cccs3)[C@H]2C1`, for which the inhibition (at 35 µM) was 82.2% (active).
Same read-out and setting: next, `CCOc1ccc(S(=O)(=O)Nc2ccc(OC)nc2)cc1`: 9.7% (inactive); `C=CCn1cc(Cl)cc(C(=O)Nc2ccccc2)c1=O`: -10% (inactive).
With `Cc1ccccc1NC(=O)CN1C(=O)N/C(=C\c2cccn2-c2cccc(C(=O)O)c2)C1=O`, the inhibition by setting is: (at 35 µM) 82.4% (inactive); (confirmation repeats, at 20 µM) 24.9%.
The matching figures for `O=C(c1ccc(CS(=O)(=O)c2ccccc2)o1)N1CCN(c2ccccc2)CC1`: 28.3% (active) and 62.1%.
In the case of `Cc1cc(=O)n2[nH]c(-c3cccc(Cl)c3)cc2n1`, the inhibition (at 35 µM) was 1.6% (inactive).
Still for that read-out and setting: next, `Cc1cc(/C=C2\SC(=O)N(C)C2=O)c(C)n1-c1cccc(C(=O)O)c1`: 67.4% (active); `CS(=O)(=O)NCc1ccc(C(=O)NCc2ccccc2)cc1`: 48.1% (inactive); `CCc1ccc(Nc2ncc3c(n2)CC(c2ccco2)CC3=O)cc1` (configuration not stated): 6.2% (inactive).
Same read-out and setting: next, `CCOC(=O)c1sc2nc(CSc3ccccc3)[nH]c(=O)c2c1C`: 9.6% (inactive); `CCCCOC(=O)Cn1c(=O)n(CC(=O)OCCCC)c2cc(C)ccc21`: -8.1% (inactive); `COc1ccc(Cc2nnc(NC(=O)c3ccc(OC)cc3OC)s2)cc1`: -6% (inactive).
With `COc1ccc2c(C)c(CCC(=O)NC3CC3)c(=O)oc2c1C`, under “at 35 µM”, the inhibition is 11.8% (inactive).
Take `CCN(CC(=O)NCc1cccs1)C(=O)c1cccc(S(=O)(=O)Nc2ccccc2OC)c1`: the inhibition was 60.4% (active) (at 35 µM) and 70.6% (confirmation repeats, at 20 µM).
Take `O=C(CCN1C(=O)[C@@H]2Cc3ccccc3CN2C1=O)NCc1ccccc1`: the inhibition (at 35 µM) was 1.7% (inactive).
Still for that read-out and setting: next, `O=C(CCN1CCCO1)N1CCCC(N2CCN(c3cccc(C(F)(F)F)c3)CC2)C1` (configuration not stated): -17.5% (inactive).
On to `N#Cc1cccc(CN2CCC(=O)N([C@H](CO)c3ccccc3)CC2)c1`, for which the inhibition (at 35 µM) is 5.7% (inactive).
Same read-out and setting: next, `COc1ccc(Cl)cc1NC(=O)CCS(=O)(=O)c1ccc(Br)cc1`: 54.8% (active); `COc1ccc(S(=O)(=O)Nc2ccc(F)cc2)c(C)c1C`: -4.6% (inactive); `O=C(c1ccc(S(=O)(=O)N2CCOCC2)cc1)N1CCN(c2ccccc2)CC1`: 3.8% (inactive).
On the same count and under the same terms, next, `Cc1ccc(/C=C/C(=O)Nc2cc(S(=O)(=O)N3CCCCCC3)ccc2OCC(F)(F)F)o1`: -0.3% (inactive).
Turning to `Cc1cc(=O)[nH]c(SCc2cc(Cl)ccc2OC(F)F)n1`, the inhibition (at 35 µM) is 0.2% (inactive).
Still for that read-out and setting: next, `CC(=O)Nc1ccc(/C=N/Nc2ccc(C(=O)c3c(C)cc4ccccn34)cc2[N+](=O)[O-])cc1`: 9% (inactive); `CNS(=O)(=O)c1cccc(C(=O)NCC2CCCCC2)c1`: 1% (inactive).
For `COc1ccc(C(C)=O)cc1CSc1nc2nc(C)cc(C)n2n1`, the inhibition (at 35 µM) was -7.3% (inactive).
Consider `COCC(C)n1c(C)cc(C(=O)COc2ccc(C)nc2[N+](=O)[O-])c1C` (configuration not stated), for which the inhibition runs as follows: (at 35 µM) -2.1% (active); (confirmation repeats, at 20 µM) 57.1%.
As to `CCOc1cc(CN2CCCC(CO)(Cc3ccc(F)cc3F)C2)ccc1OC` (configuration not stated), the inhibition (at 35 µM) is 4.9% (inactive).
For `CCOc1ccc(N(CC)S(=O)(=O)c2cccc3nsnc23)cc1`, the inhibition was 51% (inactive) (at 35 µM) and 37.2% (confirmation repeats, at 20 µM).
On to `CCOC(=O)c1ccc(NC(=O)c2ccc(NC(=O)C3CCCO3)cc2)cc1` (configuration not stated), for which, under “at 35 µM”, the inhibition was -0.4% (inactive).
Still for that read-out and setting: next, `COc1ccc(-c2cc(C(=O)N(C)Cc3ccc(OC)c(OC)c3OC)c3ccccc3n2)cc1OC`: 48% (inactive).
As for `COc1ccc(-c2nn(-c3ccccc3)cc2/C=C2/SC(=S)N(CCCC(=O)O)C2=O)c(C)c1`, for the setting “at 35 µM”, the inhibition was 4.8% (inactive).
Still for that read-out and setting: next, `O=C(NCCCn1ccnc1)C(=O)NCC1OCCN1S(=O)(=O)c1cc(F)ccc1F` (configuration not stated): 58.4% (active); `COC(=O)c1cccc(N(C(=O)CNC(=O)c2cccs2)C(C(=O)NCC2CCCO2)c2ccc(OC)c(OC)c2)c1` (configuration not stated): 1% (inactive).
Same read-out and setting: next, `O=C(O)c1ccc(OCC2CCCO2)cc1` (configuration not stated): 6.4% (inactive); `O=C(NNS(=O)(=O)c1ccc(Cl)cc1)C1CCN(Cc2ccccc2)CC1`: -4% (inactive).
On the same count and under the same terms, next, `Cc1cccc(CCNS(=O)(=O)c2ccc3c(c2)NC(=O)CO3)c1`: 0.4% (inactive); `Cc1cc(/C=N/Nc2ccc([N+](=O)[O-])cn2)c(C)n1-c1cccc(C(=O)O)c1`: 50.3% (active).
Regarding `CC1(C)Oc2ccc3ccc(=O)oc3c2/C(=N/O)C1=O`, the inhibition (at 35 µM) was -7% (inactive).
Consider `CC(C)c1ccc(C(=O)NCCCc2ccccc2)cc1`, for which the inhibition (at 35 µM) is -0.9% (inactive).
Still for that read-out and setting: next, `C=CCNC(=O)CSc1nc2scc(-c3ccco3)c2c(=O)n1CC=C`: 15.2% (inactive); `CC1(C(=O)N/N=C/c2cc3c(cc2Br)OCO3)CC1(Br)Br` (configuration not stated): -5.1% (inactive); `Cc1ccc(-c2nc(-c3ccncc3)no2)c(C)c1`: 9.6% (inactive).
Take `O=C1OCC2=C1C(c1ccccc1)CC(=O)N2c1cccc(F)c1` (configuration not stated): the inhibition (at 35 µM) was 68% (active) and the inhibition (confirmation repeats, at 20 µM) is 65.5%.
As to `O=C(NCCc1nnc2ccc(SCC(=O)N3CCOCC3)nn12)c1ccccc1`, for the setting “at 35 µM”, the inhibition was 6.6% (inactive).
As to `CC1=NN(C(N)=S)C(=O)C1N=Nc1cc(Cl)ccc1Cl` (configuration not stated), where the note is “at 35 µM”, the inhibition was 11.1% (inactive).
Still for that read-out and setting: next, `COCCCNS(=O)(=O)c1cccc(S(=O)(=O)c2cccc(S(=O)(=O)NCCCOC)c2)c1`: -6.2% (inactive); `CC(=O)N1CCSc2ccc(S(=O)(=O)N3CCC(C)CC3)cc21`: 0% (inactive).
On the same count and under the same terms, next, `CCOc1cccc(=O)c2c(C)n(CC3CCCO3)c(C)c12` (configuration not stated): 92.6% (active).
Turning to `NC(=O)c1c(NC(=O)CSc2nnc(-c3ccco3)n2N)sc2c1CCCC2`, the inhibition was 43.3% (active) (at 35 µM) and 90.6% (confirmation repeats, at 20 µM).
On to `COC(=O)c1ccc(N2CCOCC2)c(NC(=O)c2ccc3c(c2)OCCO3)c1`, for which, where the note is “at 35 µM”, the inhibition was 4.7% (inactive).
For the molecule `CCN1CCN(CCNC(=O)c2ccc3c(c2)NC(=O)/C(=C\c2ccc(OC)c(OC)c2)S3)CC1`, the inhibition (at 35 µM) was 6.5% (inactive).
The same measure, in the same setting: next, `COc1ccc2cc(C(=O)NCC3CCCO3)[nH]c2c1` (configuration not stated): 0.3% (inactive); `Cc1cc(C)c2nc(NC(=O)C3CCCO3)sc2c1` (configuration not stated): -13.4% (inactive).
In the case of `O=C1NN(c2ccccc2)C(=O)/C1=C/c1ccc(-c2cccc(C(=O)O)c2)o1`, under “at 35 µM”, the inhibition was 36.5% (inactive).
Still for that read-out and setting: next, `COc1ccc(NS(=O)(=O)c2ccc(F)cc2F)cn1`: 70.3% (active).
On the same count and under the same terms, next, `CCOCc1nnc(NC(=O)CCS(=O)(=O)Cc2ccccc2)s1`: -0.4% (inactive); `COc1ccc(N2CCN(C(=O)c3ccccc3NC(=O)C3=C(C)OCCS3)CC2)cc1`: -6.5% (inactive).
The same measure, in the same setting: next, `c1ccc(C2=Nc3cccc4cccc(c34)N2)cc1`: 11.1% (inactive); `CCCCCCc1cc2cc(-c3nnc(-c4ccccc4)o3)c(=O)oc2cc1O`: 102% (active); `CCn1c(=O)c2ccccc2n(CC(=O)N2CCCc3ccccc32)c1=O`: -1.4% (inactive).
